Bioassay records: PubChem BioAssay, National Center for Advancing Translational Sciences (NCATS)
Chronic BCR inh: blocks chronic active B-cell receptor signaling; ABC-DLBCL IkBa-CBG/CBR reporter, luminescence ratio, 4 h; Potency, µM (top dose mostly 46.1 µM), actives largely listed as inhibitors; 0.05% of 340,000 active; active = well fitted inhibition curve with a large enough effect in the signal ratio, with a control signal flat, not every such curve was filed as active; inconclusive = small, poorly fitted or top-dose-only effect, or effect the other way, or a change in a side signal; the % refers to the signal ratio
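TMD8 ABC-DLBCL cells carrying doxycycline-inducible green luciferase fused to IkappaBalpha plus unfused red luciferase were exposed to compounds (up to 46 uM) for 4 hrs at 37C. Activity came from the overlap-corrected green/red luminescence ratio.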
hERG WT inh: KCNH2 (human, wildtype) channel inhibition; Q12809; 0.37% of 340,000 active; AID 720551; activity change, % at 1.84 µM; U2OS, BacMam KCNH2, thallium flux FluxOr; hits give low values;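 active = maximum activity change below -70%; inconclusive = maximum activity change between -70% and -50%; inactive = maximum activity change above -50%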
Target sequence (Q12809 whole entry, looked up): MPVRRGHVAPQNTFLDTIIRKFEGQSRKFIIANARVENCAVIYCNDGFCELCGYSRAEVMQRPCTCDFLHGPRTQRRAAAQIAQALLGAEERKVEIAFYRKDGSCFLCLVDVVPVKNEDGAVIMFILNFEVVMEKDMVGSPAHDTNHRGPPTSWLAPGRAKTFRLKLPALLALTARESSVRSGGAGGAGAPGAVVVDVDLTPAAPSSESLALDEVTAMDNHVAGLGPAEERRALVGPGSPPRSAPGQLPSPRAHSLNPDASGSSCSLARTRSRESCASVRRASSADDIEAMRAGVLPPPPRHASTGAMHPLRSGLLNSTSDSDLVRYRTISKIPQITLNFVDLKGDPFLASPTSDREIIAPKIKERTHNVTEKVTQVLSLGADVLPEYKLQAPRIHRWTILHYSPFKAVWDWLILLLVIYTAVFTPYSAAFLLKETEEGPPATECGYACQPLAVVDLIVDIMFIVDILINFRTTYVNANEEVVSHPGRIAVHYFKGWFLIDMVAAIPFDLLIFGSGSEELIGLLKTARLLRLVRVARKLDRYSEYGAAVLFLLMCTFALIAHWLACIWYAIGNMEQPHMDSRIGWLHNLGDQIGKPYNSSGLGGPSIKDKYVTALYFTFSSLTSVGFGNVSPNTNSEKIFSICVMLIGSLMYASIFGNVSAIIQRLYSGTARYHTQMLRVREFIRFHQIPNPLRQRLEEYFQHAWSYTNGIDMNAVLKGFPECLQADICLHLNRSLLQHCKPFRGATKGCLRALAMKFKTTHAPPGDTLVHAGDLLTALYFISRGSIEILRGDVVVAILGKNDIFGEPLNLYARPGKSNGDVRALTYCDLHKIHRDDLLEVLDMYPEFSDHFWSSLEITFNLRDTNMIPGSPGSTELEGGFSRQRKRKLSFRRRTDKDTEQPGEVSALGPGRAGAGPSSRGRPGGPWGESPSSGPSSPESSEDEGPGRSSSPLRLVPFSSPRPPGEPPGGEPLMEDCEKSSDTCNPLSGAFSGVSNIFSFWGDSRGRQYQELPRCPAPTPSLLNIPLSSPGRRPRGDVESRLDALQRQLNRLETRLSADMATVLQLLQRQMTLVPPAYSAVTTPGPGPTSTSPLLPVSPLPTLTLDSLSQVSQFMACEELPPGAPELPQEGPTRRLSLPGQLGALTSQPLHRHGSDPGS
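U2OS cells were transduced with wild-type KCNH2 virus (2.03 x 10^8 / mL) for 4 h at room temperature, then cultured overnight at 37 C. Thallium flux was read with FluxOr dye. Rate constants were normalized to DMSO controls.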
KCNH2 3.1 inh: blocks the human KCNH2 3.1 channel isoform. U2OS KCNH2 3.1, thallium flux FluxOr; hits give low values. activity change, % (tested at about 1.8 µM). 0.95% of 340,000 active;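 active = maximum activity change below -70%; inconclusive = maximum activity change from -70% to -50%; inactive = maximum activity change above -50%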;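 note: thallium influx rate constant from kinetic fluorescence after stimulation buffer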
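Channel expression came from 3.1 mutant virus (1.77 x 10^8 /mL) applied to suspended U2OS cells for 4 h. Flux was tracked with FluxOr dye plus Red40 quencher, and kinetic rate constants normalized to controls.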
ClpP mod: qHTS Assay for Activators of ClpP; Potency, µM (top dose mostly 57.5 µM); 1.9% of 340,000 active; AID 651965, 2013; purified B. subtilis ClpP, FRET peptide cleavage, 20 min; ATP-dependent Clp protease proteolytic subunit (Bacillus subtilis (strain 168)), P80244; active = well fitted falling curve with a large enough effect; inconclusive = small, poorly fitted or top-dose-only effect; inactive = no such curve, though single readings can be large or run the other way; note: the source files actives as falling curves though it sought activators and does not explain the sign; nearly all actives have a fitted effect of over 65% in size
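ClpP 10 microg/mL final, pH 8 Tris/KCl buffer with BSA, glycerol, Tween-20; compound pinned in; FRET-FV substrate; RT 20 min; Ex320/Em430; ΔFRET vs ADEP 5.8 microM, DMSO, no enzyme.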
LDHA inh: inhibitors of human lactate dehydrogenase A; purified LDHA, NADH/diaphorase-resazurin fluorescence; hits give low values; activity change, % (values are at about 110 or 230 µM); 0.15% of 480,000 active; AID 1347041; in the data active = activity change below about -30%; inconclusive = mostly about -25% to -30%
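Human LDH5 (2 nM) was incubated with 0.06 mM NADH and 0.2 mM pyruvate for 5 min at room temperature in Tris pH 7.4. Remaining NADH was coupled through diaphorase/resazurin, and resorufin fluorescence was read at 0 and 20 min.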
ALOX12 inh: inhibitors of human 12S-lipoxygenase ALOX12; purified 12hLO, xylenol orange hydroperoxide absorbance; P18054; 1.1% of 580,000 active; AID 1671190; Potency, µM (doses to about 108 µM), hits mostly inhibitors; active = well fitted inhibition curve with a large enough effect; inconclusive = small, poorly fitted or top-dose-only effect, or another doubt; inactive = no such curve, though single readings can be large or run the other way
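Hydroperoxide product was detected by ferrous iron/xylenol orange as the 573 to 405 nm absorbance ratio. Arachidonic acid at 40 uM (final) was turned over for 30 min at room temperature by 150 nM human 12hLO, pH 7.0 Hepes buffer, after 15 min compound preincubation.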
Hits are given with their value; - = inactive; ? = inconclusive; . = no result shown. The list is not random: actives were taken first. Their share in the collection is about 3%.

SMILES	Chronic BCR inh	hERG WT inh	KCNH2 3.1 inh	ClpP mod	LDHA inh	ALOX12 inh
COc1cc(CN(C)CCc2ccccc2)ccc1OCc1ccccc1	-	-	-95	-	-	-
O=C(O)/C=C/c1ccc(Cl)c(Cl)c1	.	.	.	.	-	-
S=C(N/N=C1\CCCCC1C1CCCCC1)Nc1ccccc1 (stereo not given)	.	.	.	.	-	16µM
N#CC(C#N)=C1C=C2C=C(N3CCCCC3)CCC2CC1 (stereo not given)	-	?	-89	-	-	.
O=C(NCCN1CCOCC1)[C@H]1C[C@@H](O)[C@H](O)[C@@H]2N=C(Nc3ccc(-n4cccn4)cc3)S[C@@H]21	.	.	.	.	.	-
O=S(=O)(c1ccc2c(c1)CCC2)N1CCNCC1	?	-	-	28µM	-	-
O=C(NCCC(=O)N1CCN(c2ccccc2O)CC1)c1ccc(Br)cc1	-	-	-	-	-	-
O=c1cc(O)nc(-c2ccccc2)s1	?	-	-	.	-	?
O=C(NC1CCCC1)C(=O)c1ccc2c(c1)CCC2	.	.	.	.	-	-
Cc1cccc(N2CCN(C(=S)NCCc3ccccc3)CC2)c1C	?	-	-	-	-	?
CCn1ccc(C(=O)NCC23CCCC=C2NC(=O)CC3)n1 (stereo not given)	.	.	.	.	.	-
Cc1cccc(NC(=S)N2CCCC2)c1	-	-	-	-	-	-
Brc1ccc(-c2nc(-c3cccnc3)no2)cc1	.	.	.	.	-	-
CCC(=O)Oc1ccc2oc(=O)c(-c3ccc(OC)cc3)c(C)c2c1	.	.	.	.	-	-
CCOc1ccccc1Oc1c(C)oc2cc(OC(=O)c3ccc4c(c3)OCO4)ccc2c1=O	.	.	.	.	-	-
CCn1c(C)c(C(C)=O)c(N2CCN(c3ccc(F)cc3)CC2)nc1=S	-	-	-	-	-	-
CCOC(=O)Cc1cc(C(=O)Nc2ccc(Br)cc2)sc1-c1ccc(C)cc1	.	.	.	22.4µM	-	-
Cc1ccc2cc(CN(Cc3ccco3)C(=S)NCC3CCCO3)c(=O)[nH]c2c1C (stereo not given)	-	-	-82.3	-	-	-
O=C(Nc1ccccc1C(=O)NCCc1ccccc1)c1cnc2ccccc2n1	.	.	.	.	-	-
NC(=O)COc1ncnc2scc(-c3ccc(F)cc3)c12	-	-	-	-	-	-
Cc1cccc(-c2nc(C#N)c(NCc3ccccc3)o2)c1	.	.	.	.	-	50µM
COc1ccc(C2(c3ccc(OC)cc3)NC(=O)N(CC(=O)Nc3ccc(OC(F)F)cc3)C2=O)cc1	-	-83	.	-	-	-
COCCn1c(C)cc(C(=O)CSc2nnc(Nc3ccccc3C)s2)c1C	.	.	.	.	-	-
COC(=O)c1ccccc1NC(=O)Cc1nc(-c2ccc(OC)cc2)no1	.	.	.	28µM	-	-
CC(C)c1ccc(NS(=O)(=O)c2ccc3[nH]cc(C(=O)NC4CCCCC4)c(=O)c3c2)cc1	.	.	.	-	-	35µM
SMILES	Chronic BCR inh	hERG WT inh	KCNH2 3.1 inh	ClpP mod	LDHA inh	ALOX12 inh
CC1CCN(C(=O)COC(=O)c2n[nH]c3ccccc23)CC1	-	-	-	28µM	-	-
Clc1ccc2oc(-c3ccccc3)cc(=NCCCN3CCOCC3)c2c1	-	-	-	.	-	14µM
N#Cc1ccc(Cl)cc1N=C/C(Br)=C/c1ccccc1	.	.	.	.	-	?
O=C(NCc1ccccc1F)c1ccc2c(c1)CN(Cc1cncs1)CCO2	.	.	.	.	.	-
Cc1ccc(C(=O)N/C(=C\c2cccc([N+](=O)[O-])c2)C(=O)NCc2ccncc2)cc1	-	-	-86.3	-	-	.
Oc1ccc(-c2csc(Nc3ccc4c(c3)OCO4)n2)c(O)c1	.	-	-	-	-	32µM
COc1ccc(S(=O)(=O)N2CCCCC2)cc1NC(=S)Nc1ccccc1	?	-	-	-	-	-
Cc1cccc(NC(=O)COC(=O)c2ccc3ccccc3n2)c1	.	.	.	.	-	?
COc1ccccc1N1CCN(CC(=O)Nc2nccs2)CC1	-	-	-	-	-	20µM
Cc1ccc2nc(N3CCN(CCO)CC3)nc(-c3ccccc3)c2c1	-	-	-	-	-	-
Cc1ccc(S(=O)(=O)Nc2cccc(C(=O)NCC3(N4CCCCC4)CCCCC3)c2)cc1F	-	-	-78	.	-	-
CCCCCCOc1ccc(C(=O)N2CCN(c3oc(-c4ccco4)nc3C#N)CC2)cc1OC	.	.	.	.	-	?
O=C(CSc1nnc(-c2ccc(S(=O)(=O)N3CCCCCC3)cc2)o1)c1ccc(Cl)cc1	.	.	.	.	-	-
